For 8 molecules, z-score and composite z-score results are on record in PubChem BioAssay.

The source made the active and inactive calls.

Assay [1] in a line: optical density shifts of acrAB sulA E. coli – strain DRC41, OD650, 48 h, E. coli filamentation inducer project, primary screen (AID 1152).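 Note: E. coli MC1000 strain DRC41 lacking acrAB efflux pump and sulA.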 The conditions noted are these: higher = more signal, called active from +8 up or from −8 down.
Assay [2] is described as follows: probe aLefty1 binding on compound microarray – biochemical, small-molecule microarray, 635/667 nm fluorescence, primary screen (AID 1153).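 Note: score merges spot fluorescence with signal-to-noise ratio from the scanned slide images.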 The conditions noted are these: higher = more signal.
Assay [3] can be described thus: plasmodial surface anion channel blockers, osmotic lysis – cell-based, P. falciparum Indochina, OD700, 1 h, primary screen (AID 1154). The conditions noted are these: P. falciparum Indochina infected RBC osmotic lysis, higher = more signal, called active from +8 up or from −8 down.
A short description of assay [4]: plasmodial surface anion channel blockers, osmotic lysis – cell-based, P. falciparum Indochina, OD700, 2 h, primary screen (AID 1155).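 Note: lysis reports solute entry through the parasite surface anion channel PSAC.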 The conditions noted are these: P. falciparum Indochina infected erythrocytes, higher = more signal, called active from +8 up or from −8 down.
Assay [5] in a line: changes in parasitized red cell lysis, either direction – P. falciparum Indochina, OD700, 3 h, PSAC antagonist project, primary screen (AID 1156). The conditions noted are these: P. falciparum-infected erythrocytes, osmotic lysis, higher = more signal, called active from +8 up or from −8 down.
Assay [6] can be described thus: plasmodial surface anion channel blockers, osmotic lysis – cell-based, P. falciparum Indochina, OD700, 18 h, primary screen (AID 1157). The settings on record: P. falciparum Indochina infected erythrocytes, osmotic lysis OD700, 18 h; higher = more signal, called active from +8 up or from −8 down.
Assay [7] can be described thus: S6 kinase pathway phospho-S6 level changes – cell-based, A549, cytoblot, luminescence, serum-stimulated, primary screen (AID 1158).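 Note: serum-stimulated A549 lung adenocarcinoma cells; signal is phosphorylated S6 detected by cytoblot immunostaining with HRP secondary.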 The settings on record: 5 h, higher = more signal.
The target in assay [8] is NADPH oxidase 2 (Homo sapiens) (UniProt P04839). Kind of assay: compounds shifting NOX2 Amplex Red fluorescence – cell-based, HEK293-NOX2, PMA-stimulated, NOX inhibitor project, primary screen (AID 1159). Note: test concentration not given here. The conditions noted are these: 45 min, higher = more signal, called active from +8 up or from −8 down.
NADPH oxidase 2 (Homo sapiens), sequence (P04839 whole entry, looked up): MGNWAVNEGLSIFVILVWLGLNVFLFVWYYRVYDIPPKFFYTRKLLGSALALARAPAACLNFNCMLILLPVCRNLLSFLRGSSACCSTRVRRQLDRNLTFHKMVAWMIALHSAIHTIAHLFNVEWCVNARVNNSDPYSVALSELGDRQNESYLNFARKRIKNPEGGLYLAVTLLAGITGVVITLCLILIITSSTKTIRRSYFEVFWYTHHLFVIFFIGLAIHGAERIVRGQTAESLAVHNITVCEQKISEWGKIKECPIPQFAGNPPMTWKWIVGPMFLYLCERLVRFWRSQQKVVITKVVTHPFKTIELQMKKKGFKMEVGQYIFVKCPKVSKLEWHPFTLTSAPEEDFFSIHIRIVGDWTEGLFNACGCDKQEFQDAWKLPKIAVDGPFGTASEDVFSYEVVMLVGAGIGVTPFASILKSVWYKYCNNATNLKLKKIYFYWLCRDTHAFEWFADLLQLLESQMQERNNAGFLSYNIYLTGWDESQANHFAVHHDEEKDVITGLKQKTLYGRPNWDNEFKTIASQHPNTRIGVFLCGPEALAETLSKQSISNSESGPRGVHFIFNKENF
For assay [9], the target named is NADPH oxidase 4 (Homo sapiens) (UniProt Q9NPH5). Description: compounds shifting NOX4 Amplex Red fluorescence – cell-based, HEK293-NOX4, tetracycline-induced, NOX inhibitor project, primary screen (AID 1160). The settings on record: HEK293-NOX4, Amplex Red H2O2 fluorescence, 45 min; higher = more signal, called active from +8 up or from −8 down.
NADPH oxidase 4 (Homo sapiens), sequence (Q9NPH5 whole entry, looked up): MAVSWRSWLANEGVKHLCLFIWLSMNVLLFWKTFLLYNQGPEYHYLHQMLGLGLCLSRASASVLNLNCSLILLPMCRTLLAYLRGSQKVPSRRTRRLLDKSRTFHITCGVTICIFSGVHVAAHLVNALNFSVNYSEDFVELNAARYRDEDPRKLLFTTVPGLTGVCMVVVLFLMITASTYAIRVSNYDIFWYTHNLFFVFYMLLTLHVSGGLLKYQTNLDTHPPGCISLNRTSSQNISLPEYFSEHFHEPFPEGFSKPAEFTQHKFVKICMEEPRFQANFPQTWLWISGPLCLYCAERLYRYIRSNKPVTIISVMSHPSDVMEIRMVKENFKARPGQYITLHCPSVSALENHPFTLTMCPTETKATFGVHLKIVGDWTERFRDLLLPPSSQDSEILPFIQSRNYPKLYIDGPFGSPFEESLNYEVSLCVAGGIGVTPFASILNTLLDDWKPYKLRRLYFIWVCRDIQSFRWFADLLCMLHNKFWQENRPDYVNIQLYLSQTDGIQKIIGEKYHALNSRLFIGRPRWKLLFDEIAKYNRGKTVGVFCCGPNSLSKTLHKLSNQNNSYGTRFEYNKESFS
Assay [10] addresses NADPH oxidase 5 (Homo sapiens) (UniProt Q96PH1). Kind of assay: compounds shifting NOX5 Amplex Red fluorescence – cell-based, HEK293-NOX5, NOX inhibitor project, primary screen (AID 1161). The conditions noted are these: HEK293-NOX5, ionomycin, 45 min, higher = more signal.
The nature of assay [11]: compound effects on lung adenocarcinoma cell viability – A549, calcein-AM fluorescence, 48 h, basal, profiling panel (AID 1162). Note: test concentration not given here. The conditions noted are these: higher = more signal.
Assay [12] in a line: compound effects on differentiated 3T3-L1 adipocyte viability – cell-based, 3T3-L1 adipocytes, calcein-AM fluorescence, 48 h, basal, profiling panel (AID 1163). Note: test concentration not given here. The settings on record: 3T3-L1 adipocytes viability, higher = more signal.
The nature of assay [13]: compound effects on hepatocellular carcinoma cell viability – HepG2, calcein-AM fluorescence, 48 h, basal, profiling panel (AID 1164). Note: test concentration not given here. The settings on record: higher = more signal.
The nature of assay [14]: compound effects on multiple myeloma cell viability – MM1S, calcein-AM fluorescence, 48 h, basal, profiling panel (AID 1165).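 Note: viability of MM1S multiple myeloma cells under basal unstimulated conditions; test concentration not given here.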 The settings on record: higher = more signal.
The nature of assay [15]: calcein-AM signal in unstimulated myeloma cells – cell-based, calcein-AM fluorescence, 48 h, PK04 Diversity Set, profiling panel (AID 1166).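 Note: cells grown under basal conditions without added stimulus; test concentration not given here.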 The conditions noted are these: RPMI8226 myeloma viability, higher = more signal.
The nature of assay [16]: JC-1 mitochondrial signal, unstimulated HepG2 cells – cell-based, JC-1 fluorescence, 24 h, 100 nL compound, profiling panel (AID 1167). Note: test concentration not given here. The settings on record: HepG2 mitochondrial potential, higher = more signal.
A short description of assay [17]: JC-1 mitochondrial signal, unstimulated adipocytes – cell-based, JC-1 fluorescence, 3T3-L1 adipocytes, 24 h, 100 nL compound, profiling panel (AID 1168). Note: test concentration not given here. The conditions noted are these: JC-1 mitochondrial fluorescence, higher = more signal, called active from +8 up or from −8 down.
Assay [18] is described as follows: JC-1 mitochondrial signal, unstimulated myeloma cells – cell-based, JC-1 fluorescence, RPMI8226, 24 h, 100 nL compound, profiling panel (AID 1169). Note: test concentration not given here. The settings on record: JC-1 mitochondrial potential fluorescence, higher = more signal.
Assay [19] can be described thus: JC-1 mitochondrial signal, unstimulated MM1S myeloma – cell-based, JC-1 fluorescence, 24 h, 100 nL compound, profiling panel (AID 1170). Note: test concentration not given here. The settings on record: MM1S mitochondrial potential, higher = more signal.
A short description of assay [20]: resazurin metabolic signal in A549 cells – cell-based, resazurin fluorescence, 24 h, PK04 Diversity Set, profiling panel (AID 1171). Note: test concentration not given here. The conditions noted are these: A549 viability, higher = more signal, called active from +8 up or from −8 down.

NADPH oxidase 5 (Homo sapiens), sequence (Q96PH1 whole entry, looked up): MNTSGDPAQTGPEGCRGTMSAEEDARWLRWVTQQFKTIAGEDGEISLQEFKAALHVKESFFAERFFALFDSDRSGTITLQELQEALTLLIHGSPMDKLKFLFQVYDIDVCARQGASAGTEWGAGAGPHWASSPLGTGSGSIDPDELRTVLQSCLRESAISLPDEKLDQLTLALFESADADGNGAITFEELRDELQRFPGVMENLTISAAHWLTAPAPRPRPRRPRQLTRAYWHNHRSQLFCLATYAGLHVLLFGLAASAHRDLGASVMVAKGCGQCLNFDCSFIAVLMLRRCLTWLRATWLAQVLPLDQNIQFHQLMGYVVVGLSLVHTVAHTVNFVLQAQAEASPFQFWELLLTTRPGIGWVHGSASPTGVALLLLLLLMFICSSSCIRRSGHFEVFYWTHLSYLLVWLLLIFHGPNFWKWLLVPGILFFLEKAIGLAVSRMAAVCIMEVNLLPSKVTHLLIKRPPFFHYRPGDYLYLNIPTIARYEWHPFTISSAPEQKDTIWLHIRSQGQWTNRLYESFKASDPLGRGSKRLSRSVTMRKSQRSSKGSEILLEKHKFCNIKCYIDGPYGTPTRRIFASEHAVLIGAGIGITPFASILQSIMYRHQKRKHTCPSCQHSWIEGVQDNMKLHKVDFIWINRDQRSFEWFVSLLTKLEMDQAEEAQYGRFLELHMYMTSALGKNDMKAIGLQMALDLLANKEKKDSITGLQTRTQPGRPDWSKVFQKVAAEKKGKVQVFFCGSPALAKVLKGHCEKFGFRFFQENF

`O=C1O[C@@H](c2ccccc2)[C@@H](c2ccccc2)N2[C@@H](c3ccccc3OCCO)[C@]3(C(=O)Nc4ccccc43)[C@@H](C(=O)NC[C@H](O)c3ccccc3)[C@H]12`: the z-score in assay [1] is -0.275 (inactive); in assay [3], 5.03 (inactive); in assay [4] it was 2.2 (inactive); in [5] it was -0.526 (inactive); in [6] it was 1.87 (inactive); in assay [7] it was -0.589. Further, the z-score in assay [8] was 1.43 (inactive); in assay [9], 0.303 (inactive); in assay [10], 1.56; in assay [11], -1.53; in assay [12], 0.0155; in assay [13], -3.94. Moreover, the z-score in assay [14] is -3.32; in assay [15] it was -4.54; in [16], -1.64; in [17], 0.305 (inactive); in [18] it was -1.22; in [19], -2.09. In assay [20], the z-score is -1.99 (inactive). For the same molecule, the composite z-score in [2] was 0.0112.

As for `O=C(CCCCCCC(=O)Nc1ccccc1)N/N=C/c1ccccc1`, the z-score in [1] is -0.362 (inactive); in assay [3] it was 24 (active); in [4] it was 10.9 (active); in assay [5] it was 0.0998 (inactive); in [6] it was 0.992 (inactive); in [7], -0.0886. The z-score in assay [8] is -0.3 (inactive); in [9], -0.0411 (inactive); in [10], -0.185; in assay [11], 1.08; in assay [12] it was 0.194; in assay [13], -0.371. Also, the z-score was -0.669 in [14]; -0.419 in assay [15]; -0.807 in assay [16]; -0.498 (inactive) in assay [17]; -0.045 in assay [18]; -0.593 in [19]. Besides, the z-score in [20] is 0.589 (inactive). The molecule also registered a composite z-score in assay [2] of -0.24.

Turning to `C=CCN1C(=O)[C@@]2(CCC(=O)OC(C)(C)C)N=C(c3ccc(OCCCO)cc3)O[C@H]2c2ccccc21`, the z-score in assay [1] is 0.46 (inactive); in assay [3] it was 36.7 (active); in assay [4], 36.3 (active); in assay [5], 3.79 (inactive); in [6], 13.2 (active); in assay [7] it was 0.0444. Besides, the z-score in [8] was -2.82 (inactive); in assay [9], 0.413 (inactive); in [10] it was -0.917; in assay [11], -1.22; in assay [12] it was 0.28; in assay [13], -2.35. Also, the z-score in assay [14] is -3.59; in [15] it was -3.97; in assay [16] it was -1.62; in assay [17], 2.8 (inactive); in assay [18], -1.19; in [19] it was -2.57. Besides, the z-score in [20] is -1.66 (inactive). The composite z-score in assay [2] came out at 0.466.

On to `C=CCNC(=O)[C@@H]1[C@H]2C(=O)O[C@H](c3ccccc3)[C@H](c3ccccc3)N2[C@H](c2ccc(OCCO)cc2)[C@@]12C(=O)N(C(=O)OCCOC)c1ccc(C#CC3=CCCCC3)cc12`, for which the z-score in [1] was -0.892 (inactive); in assay [3], 6.2 (inactive); in [4], 2.12 (inactive); in [5], 0.669 (inactive); in assay [6], 1.46 (inactive); in [7], 0.0846. The z-score in assay [8] was 1.13 (inactive); in assay [9] it was -0.0729 (inactive); in assay [10], 1.69; in assay [11] it was -0.549; in assay [12], -0.354; in [13], 0.0468. Also, the z-score is -1.45 in assay [14]; -1.59 in assay [15]; -0.893 in assay [16]; -0.0381 (inactive) in assay [17]; -0.814 in assay [18]; -1.57 in assay [19]. Moreover, the z-score in assay [20] was -1.01 (inactive). The composite z-score in assay [2] worked out at 0.173.

On to `CCOC(=O)C1=C[C@@H](c2ccccc2)N(S(=O)(=O)c2ccc(C)cc2)[C@H]1c1cccc(Cl)c1`, for which the z-score was -1.29 (inactive) in assay [1]; 1.57 (inactive) in [3]; 1.24 (inactive) in assay [4]; -0.276 (inactive) in [5]; 0.805 (inactive) in [6]; -0.645 in [7]. The z-score in assay [8] is 0.14 (inactive); in assay [9], -0.143 (inactive); in assay [10], 0.0576; in assay [11], -1.17; in [12], 0.452; in [13], -1.71. The z-score in assay [14] was -1.33; in assay [15], -1.48; in assay [16], 2.04; in [17], -0.591 (inactive); in [18], 0.754; in assay [19], 0.648. In addition, in [20], the z-score was 0.776 (inactive). The composite z-score in assay [2] was 0.409.

As for `CCOC(=O)[C@@H]1[C@@H]2C(=O)N(CC)C(=O)[C@@H]2C[C@@H]1Sc1ccccc1`, the z-score in assay [1] is -0.785 (inactive); in [3], 1.44 (inactive); in assay [4] it was 1.16 (inactive); in [5], -0.245 (inactive); in assay [6], 0.905 (inactive); in assay [7], -0.502. Moreover, the z-score is -2.32 (inactive) in assay [8]; -4.05 (inactive) in assay [9]; -0.796 in [10]; -0.992 in assay [11]; -1.04 in assay [12]; -0.971 in assay [13]. The z-score in assay [14] was -0.223; in [15], -0.0967; in assay [16], -0.644; in [17], 0.186 (inactive); in [18], -0.28; in assay [19], -1.29. Besides, the z-score in assay [20] was 1.06 (inactive). The composite z-score in assay [2] was -0.247.

On to `COCCOC(=O)N1C(=O)[C@@]2(c3ccccc31)[C@H](C(=O)N1CCN(c3ncccn3)CC1)[C@H]1C(=O)O[C@H](c3ccccc3)[C@H](c3ccccc3)N1[C@@H]2c1ccc(OCCO)cc1`, for which the z-score in assay [1] was 1.18 (inactive); in assay [3], 16.4 (active); in [4], 3.96 (inactive); in [5], 0.779 (inactive); in [6], 1.24 (inactive); in assay [7] it was 0.242. Also, the z-score in assay [8] was 0.351 (inactive); in assay [9], 0.798 (inactive); in [10], 0.55; in assay [11], 1.16; in [12], -0.069; in assay [13], 1.39. Also, the z-score is -0.198 in assay [14]; -0.156 in assay [15]; 1.38 in assay [16]; 0.865 (inactive) in assay [17]; -0.459 in assay [18]; -1.27 in [19]. In [20], the z-score was 0.218 (inactive). In assay [2], this molecule showed a composite z-score of -0.244.

Regarding `Cc1c(NC(=O)/C(C#N)=C/C=C/c2ccc(N(C)C)cc2)c(=O)n(-c2ccccc2)n1C`, the z-score in assay [1] was 0.504 (inactive); in assay [3], 16.3 (active); in [4] it was 2.8 (inactive); in [5], -0.164 (inactive); in assay [6], 0.89 (inactive); in assay [7] it was -0.466. Further, the z-score in assay [8] is -2.41 (inactive); in assay [9], -1.51 (inactive); in assay [10], -0.807; in assay [11], 0.284; in assay [12], 0.257; in [13], 0.175. Further, the z-score is 0.232 in assay [14]; 0.285 in [15]; -0.545 in assay [16]; 2.26 (inactive) in assay [17]; -0.665 in assay [18]; 1.64 in assay [19]. Besides, in [20], the z-score was 0.765 (inactive). In addition, the composite z-score in assay [2] was determined as 0.628.
